# Reference: PubChem BioAssay (NCI)
# The panel holds about 83,000 compounds, 20% with a hit somewhere; the sample as a whole holds those more often.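 96-well plates, one dose, 48 hours. Percent growth reported; active if below 10.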 Unmarked numbers belong to inactive results. Activity calls are given as the source filed them.
# Test system: SW-620 colon
# Assay: NCI-60 one-dose screen, 48 h (100 = growth as untreated, 0 = no growth, -100 = all killed)
# Details: 10 µM unless noted
# Experimental: Growth inhibition of the SW-620 human tumor cell line is measured as a screen for anti-cancer activity. Cells are grown in 96 well plates and exposed to the test compound for 48 hours. Compounds are tested at a single concentration, which is 10^-5 M for most compounds. The reported endpoint is percent growth (GI% or GIPRCNT), where numbers from 0 - 100% represent growth inhibition, and numbers from -100% - 0 represent cell death. For example, a value of 40 represents 60% growth inhibition. A value of 0 means no net growth occurred over the course of the experiment. A value of -40 indicates 40% of cells at the beginning of the experiment died by the end of the experiment. A value of -100 means all cells are dead at the end of the experiment.
# NCI-60 Human Tumor Cell Lines Screen was performed using the standard one-dose NCI protocol, which is described in more detail at https://dtp.cancer.gov/discovery_development/nci-60/default.htm.
# Compounds with GIPRCNT values below 10 were considered active. Activity score was based on GIPRCNT using the following formula: […]
# Score is 0 for GIPRCNT values of 100 or above, 50 for GIPRCNT values of 0, and 100 for GIPRCNT values of -100.
row,Structure (SMILES),growth
1,Fc1ccc(Nc2ccc3cc(OCCCN4CCOCC4)ccc3n2)cc1F,10%
2,CCO/C=N/C1=C(C#N)C(c2ccc(OC)cc2)c2c(c3ccccc3n(C)c2=O)O1 (stereo not given),101%
3,O=C1Nc2ccccc2SC1c1ccccc1Cl (stereo not given),75.5%
4,Cl.Fc1c[c-]c(-c2ccccn2)c(F)c1.[Pt].c1ccc([PH+](C[PH+](c2ccccc2)c2ccccc2)c2ccccc2)cc1,-78.1% (active)
5,CCC(=O)OC1=C(C)SC2=NC(c3ccc(Cl)c(Cl)c3)=CC(c3cc(OC)c(OC)c(OC)c3)N21 (stereo not given),109%
6,CN1CCC(=C2c3ccccc3C=Cc3ccccc32)CC1,81.1%
7,N=c1ccn2c(n1)OC1C(O)C(CO)OC12 (stereo not given),41.5%
8,CN1CCN(C(=O)[C@@]2(C)CC[C@]3(C)CC[C@]4(C)C(=CC[C@@H]5[C@@]6(C)C/C(=C/c7ccncc7)C(=O)C(C)(C)[C@@H]6CC[C@]54C)[C@@H]3C2)CC1,31.6%
9,CCOC(=O)c1ccc(-c2ccc3cc(OC)ccc3c2)nc1C,102%
10,Clc1ccc2c(NCCCN3CCN(c4nc(-n5ccnc5)nc5ccccc45)CC3)ccnc2c1,-52.9% (active)
11,CCOC(=O)c1c2c(c(C)n1C)-c1nn(Cc3ccc(OC)cc3)cc1CC2,96.9%
12,CCOC(=O)Cc1csc2nc(-c3ccccc3)nn12,98.5%
13,COc1cccc(/C=C2\COc3ccc(O)cc3C2=O)c1OC,30.5%
14,COc1ccc(CN2C(=O)/C(=C\c3cc(OC)c(OC)c(OC)c3)c3ccccc32)cc1,-40.3% (active)
15,COc1cc(NC(=O)c2cc(O)c(CC=C(C)C)c(O)c2)cc2c1O[C@]1(C)CC[C@@H](O)C(C)(C)[C@H]1C2,14.7%
16,O=C1CSC(c2ccccc2)N1c1ccccc1 (stereo not given),94.5%
17,C=C(CNCCc1ccc(O)cc1)[C@@H]1CC[C@]2(COC3CCCCO3)CC[C@]3(C)[C@H](CC[C@@H]4[C@@]5(C)CCC(N)C(C)(C)[C@@H]5CC[C@]43C)[C@@H]12 (stereo not given in full),-77.4% (active)
18,Cc1c(C)c2c(c(C)c1NC(=O)/C=C\C(=O)O)CCC(C)(CCCC(C)CCCC(C)CCCC(C)C)O2 (stereo not given),30%
19,CC(=O)Nc1cccc(C2=CC(c3ccc(C)cc3)n3ncnc3N2)c1 (stereo not given),102%
20,Cc1ccc(S(=O)(=O)N(CC[C@@H]2C[C@H]2c2cc3ccccc3o2)C(=O)NC2CCCCC2)cc1,92.1%

row,Structure (SMILES),growth
1,C=C1C(=O)O[C@H]2[C@H]1CC/C(C(=O)NCCCCCCCCNC(=O)/C1=C/CC[C@@]3(C)O[C@H]3[C@H]3OC(=O)C(=C)[C@@H]3CC1)=C\CC[C@@]1(C)O[C@@H]21,14.2%
2,CN(C)CCn1cc(-c2ccc3c(Nc4ccc(CC(=O)Nc5cccc(F)c5)cc4)ncnc3c2)cn1,-64.2% [30 µM] (active)
3,CC(=O)Nc1nccs1,92.5%
4,CC1(C)N=C(N)N=C(N)N1c1cccc(CN)c1,98.4%
5,COc1ccc(Cn2cnc3cc(C(=O)Nc4cccc5ccccc45)ccc32)c(OC)c1,22.7% [30 µM]
6,CN1C[C@@H](c2ccc(Cl)cc2)[C@]2(NC(=S)N(c3ccccc3)C2=O)[C@@]12C(=O)NC1C=CC(Br)=C[C@H]12 (stereo not given in full),85.2%
7,CC(C)(C)CC(C)(C)Nc1c(-c2ccc(-c3ccccc3)cc2)nc2cnccn12,97.1%
8,CC(=O)Nc1ccc2c(c1)Cc1c(F)cccc1-2,102%
9,CN(C)c1ccc(C#Cc2c(F)cccc2Cl)cc1,96%
10,CC(=O)c1cc2c(o1)C(=O)c1ccccc1C2=O,-77.4% (active)
11,COc1cc(C2C=C(c3cccc(NC(C)=O)c3)Nc3ncnn32)cc(OC)c1OC (stereo not given),27.6%
12,CC(=O)NCC(=O)Nc1ccc(-c2nnc3ccccn23)nc1.CC(=O)NCC(=O)Nc1ccc(-c2nnc3ccccn23)nc1.[Pt+2],105%
13,CCOC(=O)c1c(C)nc2c(c1N)/C(=C/c1cc(OC)c(OC)c(OC)c1)C(=O)N2c1ccc(OC)cc1,30.9%
14,CCOC(=O)c1c(C)[nH]c(C(=O)CCC(=O)OC)c1C,108%
15,Cc1c(C(=O)O)nnn1-c1nccs1,94%
16,CC1(C)CC(=O)c2c(ccc(C(=O)C[C@H](N)CO)c2N)O1,7.48% (active)
17,N#Cc1cnn2c(-c3ccc(Cl)cc3)nc(NC3CC3)nc12,103%
18,CCOC(=O)C1=C(C)NC(SCc2nnc(-c3ccc(Cl)cc3)o2)=NC1c1ccc(Cl)cc1Cl (stereo not given),66.2%
19,CC(=O)Nc1ccc(-c2cc3c(NCc4ccc(F)cc4)ncnc3s2)cc1,97.7%
20,CN1CCN(c2ccc3nc(/N=C/c4ccc5sc(-c6ccc([N+](=O)[O-])cc6)nc5c4)sc3c2)CC1,116%
